5HT1E ag: 5-HT1E (human) receptor agonism; activation, % at 6 µM; CHO 5-HT1E Ga15 NFAT-bla reporter, FRET; 0% DMSO wells, 100% control agonist wells; P28566; 65,000 tested, 0.69% active;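 active = activation above a set limit, the screen-wide mean activation plus 3 SD, cut at about 8.5% in these data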;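 also: 100% = positive control agonist at 1 µM giving full maximal response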
mHtt clearance: mutant huntingtin protein clearance. inhibition, % at 1.5 µM. AID 853. 47,000 tested, 0.42% active. HeLa Exon1htt(103Q)mCFP, aggregate imaging; zero = plate's median compound well;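 active = inhibition of aggregate fluorescence above about 70%, also judged a hit by eye on the cell image, limit read from the data, passing the limit was not always enough; inconclusive = no rule stated for this call; inactive = not judged a hit on image review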;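 also: cells exposed to compound for three days before fixation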
5-HT1A blocker: blocks the human serotonin 5-HT1a receptor. inhibition, % at 10 µM. CHO 5-HT1a Ga15 NFAT-bla reporter, antagonist mode. AID 612. P08908. 62,000 tested, 0.68% active;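 active = inhibition above the mean of all tested compounds plus 3 SD, cut at about 43% in these data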;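 also: receptor stimulated by 5-CT agonist at 100 nM near EC80; beta-lactamase reporter measured by ratiometric fluorescence of a cleavable substrate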
Target sequence (P08908 whole entry, looked up): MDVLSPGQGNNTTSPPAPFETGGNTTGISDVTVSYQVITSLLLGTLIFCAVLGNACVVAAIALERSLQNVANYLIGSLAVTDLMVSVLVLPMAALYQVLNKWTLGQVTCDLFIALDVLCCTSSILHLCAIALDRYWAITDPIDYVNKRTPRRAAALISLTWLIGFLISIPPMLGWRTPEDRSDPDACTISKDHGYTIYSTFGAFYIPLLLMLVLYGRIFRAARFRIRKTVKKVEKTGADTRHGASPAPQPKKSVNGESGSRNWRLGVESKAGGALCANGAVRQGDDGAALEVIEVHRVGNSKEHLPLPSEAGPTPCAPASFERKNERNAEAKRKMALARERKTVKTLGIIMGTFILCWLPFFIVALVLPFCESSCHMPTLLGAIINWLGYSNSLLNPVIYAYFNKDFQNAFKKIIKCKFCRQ
5HT1E antag: 5-HT1E (human) receptor antagonism; P28566; CHO 5-HT1E Ga15 NFAT-bla reporter, FRET, antagonist; inhibition, % at 6 µM; 65,000 tested, 0.99% active;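 active = inhibition above a set limit, the mean inhibition across every tested compound plus 3 SD, cut at about 29% in these data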;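 also: signal is the 460 over 535 nm emission ratio of beta-lactamase substrate; 0% = agonist plus DMSO wells and 100% = wells without agonist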
HTR1A agonist: agonists of human 5-HT1a serotonin receptor. CHO 5-HT1a Ga15 NFAT-bla reporter, FRET ratio; 0% basal, 100% maximal reference agonist. activation, % at 10 µM. 65,000 tested, 0.56% active;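 active = activation above the screen-wide mean activation plus 3 SD, cut at about 19% in these data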;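 also: 0% = DMSO wells and 100% = 5-CT at EC100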
The depositor's hits bear a star; u = inconclusive; x = not tested or not shown. This is a sample that favours compounds with a hit; in the whole collection about 2.3% have one here.

SMILES	5HT1E ag	mHtt clearance	5-HT1A blocker	5HT1E antag	HTR1A agonist
CN(C)CC(C(=O)c1ccccc1)c1ccccc1 (stereo unspecified)	0	x	76*	74*	-5
Cc1nonc1NC(=O)c1ccc(Cl)c(S(=O)(=O)N2CCCCC2)c1	-1	-15	-9	-3	-1
CC(=O)Nc1ccc(S(=O)(=O)/N=C2\SCCN2S(=O)(=O)c2ccc(NC(C)=O)cc2)cc1	0	44	-7	-3	73*
Cc1ccc(S(=O)(=O)N2CCOCC2)cc1C(=O)OCC(=O)N1CCc2ccccc2C1	0	43	-3	5	3
CCOC(=O)c1c(NC(=O)CSc2nnc(CNC(=O)c3ccco3)n2C)sc2c1CCC2	1	x	-1	8	4
COc1cc(OC)cc(C(=O)NCc2cccnc2)c1	0	75*	7	4	0
Cc1sc2nc(SCC(=O)c3cc(C)n(CC4CCCO4)c3C)n(C(C)C)c(=O)c2c1C (stereo unspecified)	1	2	-35	2	4
COCCn1c(N)c(C(=O)OCc2ccccc2)c2nc3ccccc3nc21	2	16	-30	6	1
COc1ccc(/C=N/n2cncn2)cc1CSc1ccccn1	16*	-16	x	-8	0
CCCn1c(SCc2nc(-c3cccs3)no2)nnc1-c1ccncc1	0	-19	-3	0	-4
COc1ccc(N2CCN(c3nc(NCCc4ccc(OC)c(OC)c4)nc(OC)n3)CC2)cc1	0	-32	46*	21	5
O=C(OCCCCN1C(=O)c2ccccc2C1=O)c1n[nH]c2ccccc12	1	18	-13	-4	-3
CC(O)C(=O)NCCOCCOCCNC(=O)C(C)O (stereo unspecified)	-1	x	3	10	-3
CCCCNC(=O)CCn1nc(-c2ccccc2)ccc1=O	0	x	-6	-12	-2
CCN(CC)C(=O)CSc1nc2ccccc2c(=O)n1CC1CCCCC1	0	x	x	37*	4
CON(C)c1nc(OCCNC(=O)OCc2ccc(Cl)cc2Cl)nc(N(C)C)n1	0	46	-14	-9	-2
CCn1c2ccccc2c2nnc(SCc3ccccc3)nc21	1	x	20	33*	1
CCNc1nc2c(c(=O)n(Cc3ccccc3)c(=O)n2C)n1Cc1ccccc1	0	x	0	0	37*
CC1CCc2nn(CC(=O)Nc3c(F)cc(F)cc3Br)cc2C1 (stereo unspecified)	1	x	2	-9	0
CCCCC(c1nnnn1CC1CCCO1)N1CCN(c2nc3ccccc3s2)CC1 (stereo unspecified)	10*	6	26	20	-2
N#C/C(=C\c1cccc(Cl)c1)c1n[nH]c(Cn2cncn2)n1	x	45	x	x	x
CCOC(=O)C1=C(CS(=O)(=O)c2ccc(F)c(C)c2)NC(=O)NC1c1ccc(O)c(O)c1 (stereo unspecified)	0	x	-1	0	-2
CCOC(=O)N1CCN(C(=O)CN(c2ccc(Cl)c(C(F)(F)F)c2)S(C)(=O)=O)CC1	1	-20	-11	-10	2
CCNc1nc(N)c(C(=O)c2ccc(Cl)s2)s1	0	-17	56*	23	1
COc1ccc2cc3cc(C(=O)NCCN4CCN(c5ccccc5F)CC4)oc3nc2c1	17*	-4	71*	3	5
SMILES	5HT1E ag	mHtt clearance	5-HT1A blocker	5HT1E antag	HTR1A agonist
CCOC(=O)c1nn(-c2ccc(OC)cc2)c(=O)c2c(NC(=O)c3ccco3)scc12	-2	x	-1	9	-3
Cc1ccccc1Cn1cc(NC(=O)c2noc3c2CC(C(C)(C)C)CC3)cn1 (stereo unspecified)	2	x	6	-3	26*
COc1ccccc1NC(=O)CSc1nnnn1-c1ccc(C)cc1	x	74*	x	x	x
CC(C)C[C@H](N)c1nnc(S(=O)(=O)Cc2cccc(F)c2)o1	0	40	58*	20	-1
N#Cc1c(N2CCCCC2)nc(N)c2c(N)nc3c(c12)CC(c1ccccc1)O3 (stereo unspecified)	x	63	x	x	x
O=C(N1CCN(c2ccccn2)CC1)N1c2ccccc2Sc2ccccc21	0	u	48*	37*	0
CCC(CC)C(=O)Nc1cc(=O)n(C)c(=O)n1C	0	x	12	9	36*
COc1cccc(OCC(O)CN2CCOCC2)c1 (stereo unspecified)	1	x	-12	-12	0
N#Cc1c(-c2cccs2)cc(-c2cccnc2)nc1N	1	38	6	44*	3
Cc1ccc(-c2c(=O)n(OCc3ccccn3)c3ccccc3[n+]2[O-])cc1	x	-48	x	x	x
CCN(CC)c1ccc2cc(C(=O)Nc3cccnc3N3CCOCC3)c(=O)oc2c1	0	x	2	0	2
CCOC(=O)CS(=O)(=O)c1nc(-c2ccc(F)cc2)cc(C(F)(F)F)n1	3	x	102*	82*	-10
CC(CN1CCCCC1)OC(=O)c1cc2ccccc2o1 (stereo unspecified)	2	x	-10	0	46*
CC1CN(C2CCN(S(=O)(=O)Cc3ccccc3)CC2)CC(C)O1 (stereo unspecified)	0	x	x	-6	-5
CCN(Cc1ccccc1)C(c1cccs1)c1nnnn1C1CCCCC1 (stereo unspecified)	0	x	44*	7	-1
COc1ccc(N2C(=O)C3CCCN3C2c2cccc(OC)c2OC)cc1 (stereo unspecified)	0	-15	1	4	101*
Cc1cc(C(=O)NCCN2CCN(c3cccc(Cl)c3)CC2)n(-c2ccccc2)n1	2	x	24	-4	31*
N=c1sc2ccccc2n1-c1ccccc1	25*	11	-7	25	3
CC(CC(=O)O)CC(=O)Nc1ccccc1C(=O)O (stereo unspecified)	-1	2	17	2	1
COc1ccc2nc(SCC(N)=O)[nH]c2c1	-1	54	-4	-5	-2
CN(C)S(=O)(=O)N1CCC(c2ccc(F)cc2)C(COc2ccc3c(c2)OCO3)C1 (stereo unspecified)	-1	x	47*	9	-1
O=C(NCc1ccccc1)N1CCN(c2ccccc2F)CC1	0	23	-4	1	2
COc1ccc(/C=N/Nc2ccccc2)cc1Cn1nc(C)c([N+](=O)[O-])c1C	x	23	x	x	x
COC(=O)c1cc(NC2c3ccccc3C(=O)N2CCN2CCOCC2)cc(C(=O)OC)c1 (stereo unspecified)	0	-19	6	4	-2
CC12CCC(C(=O)NCc3ccc4c(c3)OCO4)(OC1=O)C2(C)C (stereo unspecified)	-1	71*	10	5	-2
SMILES	5HT1E ag	mHtt clearance	5-HT1A blocker	5HT1E antag	HTR1A agonist
CCCCSc1nc(N)c(C#N)c(-c2cccs2)c1C#N	0	-6	x	32*	3
COC(=O)c1sc2ccccc2c1C(=O)OC	11*	-10	2	2	-3
C(=C\c1ccccc1)/CSc1nnc(-c2cccnc2)o1	-1	x	0	1	-4
CC(C)(C)c1cccc(/C=N/O)c1O	0	x	x	30*	2
Cc1ccc(CCP(=O)(O)CN2CCCCC2)cn1	-1	x	-11	-2	-3
O=C(CCN1CCc2ccccc2CC1)c1ccc2c(c1)OCCO2	2	x	x	10	0
